Compound activity from PubChem BioAssay.
Hits are enriched below; roughly 22% of the tested compounds scored in any of these assays.
LmPK inhibitor: qHTS Assay for Inhibitors of Leishmania Mexicana Pyruvate Kinase (LmPK). Q27686. purified LmPK, Kinase-Glo ATP luminescence, 1 h. Potency, µM (titrated, usually from 57.5 µM), usual class: inhibitors. 290,000 compounds, 0.37% hits. AID 1721, 2009
Target sequence (Q27686 whole entry, looked up): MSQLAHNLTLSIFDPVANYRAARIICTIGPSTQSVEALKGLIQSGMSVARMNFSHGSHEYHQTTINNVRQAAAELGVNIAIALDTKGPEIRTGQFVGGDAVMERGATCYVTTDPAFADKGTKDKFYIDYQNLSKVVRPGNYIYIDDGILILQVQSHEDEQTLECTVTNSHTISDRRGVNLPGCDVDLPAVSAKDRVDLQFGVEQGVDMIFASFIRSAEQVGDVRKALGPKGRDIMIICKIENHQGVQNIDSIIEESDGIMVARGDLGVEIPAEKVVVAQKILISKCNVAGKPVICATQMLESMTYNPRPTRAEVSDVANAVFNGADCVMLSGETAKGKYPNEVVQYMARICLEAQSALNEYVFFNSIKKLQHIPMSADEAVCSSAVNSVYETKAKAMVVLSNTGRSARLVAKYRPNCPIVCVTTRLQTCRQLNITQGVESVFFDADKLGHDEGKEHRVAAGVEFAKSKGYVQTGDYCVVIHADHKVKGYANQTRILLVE
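0.1 nM LmPK, 0.5 mM PEP, 0.1 mM ADP; 50 mM imidazole pH 7.2, 7 mM MgCl2, 50 mM KCl; 1 h RT. Kinase-Glo luminescence readout, normalized to no-enzyme (full inhibition) and uninhibited wells.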
Pf growth 96h: Primary qHTS for delayed death inhibitors of the malarial parasite plastid, 96 hour incubation. P. falciparum luciferase reporter growth, 96 h. Potency, µM (highest dose often 28.7 µM), hits mostly inhibitors. 320,000 compounds, 6.9% hits
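Plates of compound plus infected erythrocytes (2% hematocrit, 0.05% parasitemia final) incubate 96 hours, 37 C, 5% CO2. Detection reagent added; reduced luminescence from the parasites' luciferase reporter flags inhibition.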
Shiga toxin inh: A qHTS for Small Molecule Inhibitors of Shiga Toxin | Vero cells, Shiga toxin protein synthesis inhibition reporter | inhibition, % at 38.7 µM | 290,000 compounds, 9.2% hits; in the data active = inhibition mostly above about 28%, no sharp cut-off; inactive = mostly below about 43%
Pf growth 48h: Primary qHTS for delayed death inhibitors of the malarial parasite plastid, 48 hour incubation | 310,000 compounds, 5.9% hits | P. falciparum luciferase growth in erythrocytes, 48 h | AID 504832, 2011 | Potency, µM (top dose mostly 28.7 µM), hits mostly inhibitors
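Compounds are pin-transferred into medium, infected erythrocytes (2% hematocrit, 0.1% parasitemia final) are added, and plates sit one parasite generation at 37 C in 5% CO2. Detection reagent is then added and luminescence measured.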
CHX counter: Cycloheximide Counterscreen for Small Molecule Inhibitors of Shiga Toxin | cell reporter, cycloheximide protein synthesis inhibition counterscreen | max response, % | 300,000 compounds, 12% hits; in the data active = max response mostly above about 13%, no sharp cut-off; inactive = mostly below about 14%; note: read at 38.3 µM for the half of the compounds with a filed dose
Large screens that a line does not name were inactive. Unless noted, calls come from the whole dose curve; as a rule, active = well fitted inhibition curve with a large enough effect; inconclusive = small, poorly fitted or top-dose-only effect, or another doubt; inactive = no such curve, though single readings can be large or run the other way.

CCc1ccc(-c2ccc(C(=O)O)cc2)nc1	LmPK inhibitor inconclusive, Pf growth 96h inconclusive, CHX counter 38
COc1ccccc1C(=O)NC(CCSC)C(=O)NNC(=O)c1ccncc1 (centres undefined)	none (no result: LmPK inhibitor, Shiga toxin inh, CHX counter)
Cc1cccc(CCNCc2c(C(=O)O)c(C)n(-c3ccccc3)c2C)c1	none
O=C(c1ccco1)N1CCc2[nH]nc(-c3ccccc3)c2C1	Pf growth 96h inconclusive
O=C(Nc1ccc(F)c(Cl)c1)c1ccccc1	none (no result: LmPK inhibitor, Shiga toxin inh, CHX counter)
O=[N+]([O-])c1ccc(NCc2ccc3c(c2)OCO3)cc1	Pf growth 96h inconclusive, CHX counter 21
Cc1cccc(N/N=C(\C=N\N)C(=O)c2ccc(Br)cc2)c1	Pf growth 48h 12µM
O=S(=O)(c1ccc2ccccc2c1)N1CCN(C(=S)Nc2ccc(F)c(Cl)c2)CC1	Pf growth 96h 0.33µM, Pf growth 48h 1µM
COC(=O)c1ccc(Oc2nc(NC(C)(C)C)nc(N3CCOCC3)n2)cc1	none
O=c1c(Cl)cc(Cl)nn1-c1ccccc1	none
COc1ccc(N2CCN(S(=O)(=O)CCNC(=O)/C=C/c3ccccc3)CC2)cc1	none (no result: LmPK inhibitor, Shiga toxin inh, CHX counter)
O=C(NC1CCCC1)C1CCN(C(=O)c2cccc(Cl)c2)CC1	none
CN(C)S(=O)(=O)c1ccc(C(=O)Nc2cccc(S(=O)(=O)NC3=NCCC3)c2)cc1	none
COc1ccc(S(=O)(=O)N2CCOCC2)cc1C(=O)NCC(c1ccco1)N1CCCC1 (centres undefined)	none (no result: LmPK inhibitor, Shiga toxin inh, CHX counter)
O=C(NCc1ccccn1)C1CN(S(=O)(=O)c2ccccc2)CCN1S(=O)(=O)c1ccccc1 (centres undefined)	none
O=C(Nc1ccc(N2CCCCC2)cc1)c1ccc2ccccc2n1	Shiga toxin inh 78, CHX counter 29
Cn1cc(CC(=O)NCc2ccc(F)cc2)c2ccccc21	CHX counter 12
CCN(CC)S(=O)(=O)c1cccc(C(=O)N[C@H](C(=O)Nc2nc3ccc(F)cc3s2)C(C)C)c1	Pf growth 96h 2.6µM, Shiga toxin inh 104, Pf growth 48h 13µM, CHX counter 40
CC(=O)Nc1ccc(NC(=S)NC(=O)C2CCCC2)cc1	none
C=CCn1c(SCC(=O)NC2CCCCC2)nnc1-c1cccnc1	none
Cc1cc(C)cc(N(C(=O)c2sc(C)nc2C)C(C(=O)NCc2ccco2)c2ccccc2)c1 (centres undefined)	Pf growth 96h 12µM, Pf growth 48h inconclusive
O=C(Nc1ccc2nc(-c3ccco3)[nH]c2c1)c1ccco1	Shiga toxin inh 45, CHX counter 33 (no result: Pf growth 96h, Pf growth 48h)
O=c1c2ccccc2nc(COc2ccccc2)n1/N=C/c1cc([N+](=O)[O-])ccc1O	Pf growth 96h inconclusive, Pf growth 48h 2.6µM
COC(=O)c1ccccc1NC=C1C(=O)OC2(CCCCC2)OC1=O	Pf growth 96h inconclusive
COc1cccc(-c2ccc(NC(=O)C3CCCN(Cc4cnn(C)c4)C3)cc2)c1 (centres undefined)	Pf growth 96h inconclusive, Pf growth 48h inconclusive
Cc1ccc(C)c(NC(=O)Cn2cnc3c(oc4ccccc43)c2=O)c1	Pf growth 96h inconclusive, Pf growth 48h 10µM
O=S(=O)(c1cccc(-c2nc3ccccc3s2)c1)N1CCCC1	CHX counter 36
COc1ccc(O)c(C(=O)CC(=O)c2ccccc2C)c1	Shiga toxin inh 76.3, Pf growth 48h inconclusive, CHX counter 58.3
CC(C)c1ccc(NC2CCCN(C(=O)c3cnsn3)C2)cc1 (centres undefined)	none
COc1ccc2c3n(nc2c1)CCN=C3c1ccc(Cl)cc1	none (no result: LmPK inhibitor, Shiga toxin inh, CHX counter)
O=S(=O)(c1ccc2c(c1)OCCO2)N1CCN(S(=O)(=O)c2ccc(F)cc2F)CC1	none (no result: LmPK inhibitor, Pf growth 96h, Pf growth 48h)
Cn1cnc(S(=O)(=O)Nc2ccc(Cl)c(C(F)(F)F)c2)c1	none
Cc1ccc(-c2cc(C(=O)N3CCCc4ccccc43)no2)cc1	Pf growth 96h inconclusive, Shiga toxin inh 98, Pf growth 48h inconclusive, CHX counter 31
CCN(CC)CCNc1ncnc2c1sc1nc(N3CCOCC3)c3c(c12)CC(C)(C)SC3	Pf growth 96h 5.2µM, Pf growth 48h inconclusive
Cc1cc(=O)[nH]c2c1cnn2C(C)c1ccccc1 (centres undefined)	Pf growth 48h inconclusive
CC(NC(=O)c1cccnc1Sc1ccccc1)c1ccc(S(N)(=O)=O)cc1 (centres undefined)	none
COc1ccc(C(CNC(=O)COc2cccc(C(F)(F)F)c2)N2CCCC2)cc1 (centres undefined)	Pf growth 96h 12µM, Pf growth 48h 10µM (no result: LmPK inhibitor, Shiga toxin inh, CHX counter)
Cc1ccc(-n2nc3c(c2NC(=O)c2cccs2)CS(=O)(=O)C3)cc1C	none
CC(=O)Nc1ccc(OCC(O)Cn2cnc3ccccc32)cc1 (centres undefined)	Pf growth 96h 7.4µM
CC1=C(C(=O)Nc2ccc(F)cc2)C(c2cccc(C)c2)n2nc(CCCO)nc2N1 (centres undefined)	Pf growth 96h 6.6µM
CCN1C/C(=C\c2cccc([N+](=O)[O-])c2)C(=O)/C(=C/c2cccc([N+](=O)[O-])c2)C1	Pf growth 48h 2.9µM
Cc1cnc(C(=O)Nc2ccc3c(c2)CCC3)cn1	Shiga toxin inh 82, CHX counter 39
CC(=O)Nc1c(C(=O)Nc2ccc3c(c2)OCO3)oc2ccccc12	Shiga toxin inh 113.8, CHX counter 41.8
Cn1nc(C(=O)NC2CCC(O)CC2)c2ccccc2c1=O (centres undefined)	none (no result: LmPK inhibitor, Shiga toxin inh, CHX counter)
Cc1ccsc1/C=N/Nc1ccc(C(=O)O)cc1	none
CC(C)C(=O)Nc1ccnc(-c2cccnc2)n1	none
CC(SCc1ccccc1)C(=O)Nc1ccc(F)cc1 (centres undefined)	Pf growth 96h inconclusive, Pf growth 48h inconclusive
CC(N)(C(=O)O)c1cccc(OCc2cccc(Cl)c2)c1 (centres undefined)	none
COc1cc2nc(Nc3cccc(F)c3)nc(N)c2cc1OC	Pf growth 96h inconclusive, Pf growth 48h 0.41µM
S=C1NCCc2ccccc2C1c1ccccc1 (centres undefined)	Pf growth 96h inconclusive, Pf growth 48h 8.28µM
Cc1ccc(NCc2ccccc2)cc1	Shiga toxin inh 94, CHX counter 49
CCCCC(=O)NS(=O)(=O)c1ccc(N=NN2CCOCC2)cc1	none
